This is a sample that favours compounds with a hit; in the whole collection about 2.3% have one here.
Kir21 block = inhibitors of mouse Kir2.1 inward-rectifier potassium channel; B-score at 10 µM; HEK293-Kir2.1, FluxOR thallium flux fluorescence; active compounds read low; Inward rectifier potassium channel 2 (Mus musculus), P35561; AID 1672, 2009; 0.85% of 310,000 active;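 active = fluorescence ratio B-score at or below minus 3 SD of library scores, with starting-brightness B-score within 2 SD, cut at about -4.2 in these data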;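 note: channel flux triggered by added potassium and thallium sulfate stimulus; B-score of peak minus minimum fluorescence over baseline after thallium stimulus; more negative B-score means stronger Kir2.1 block with less thallium influx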
Target sequence (P35561 whole entry, looked up): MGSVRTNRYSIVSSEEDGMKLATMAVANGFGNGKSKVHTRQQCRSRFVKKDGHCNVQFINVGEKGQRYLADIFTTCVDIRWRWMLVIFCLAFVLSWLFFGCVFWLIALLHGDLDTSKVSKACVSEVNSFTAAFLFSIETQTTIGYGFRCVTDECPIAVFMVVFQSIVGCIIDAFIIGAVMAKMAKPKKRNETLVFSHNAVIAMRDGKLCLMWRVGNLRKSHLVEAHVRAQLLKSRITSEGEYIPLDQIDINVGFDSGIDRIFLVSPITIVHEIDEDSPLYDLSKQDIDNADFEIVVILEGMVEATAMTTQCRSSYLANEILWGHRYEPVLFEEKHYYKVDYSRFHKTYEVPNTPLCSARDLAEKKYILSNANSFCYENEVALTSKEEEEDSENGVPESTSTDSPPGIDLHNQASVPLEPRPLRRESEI
FID counter = compounds displacing fluorescent DNA intercalator, primary screen, artefact control for HCV NS3 helicase inhibitor project, biochemical, FID fluorescence; DNA fluorescent intercalator displacement; inhibition, % at 7.9 µM; 0.17% of 290,000 active; AID 1845, 2009; in the data active = inhibition above about 37%;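 note: higher means more ethidium bromide displaced from hairpin DNA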
PfM18AAP inh-1 = PfM18AAP inhibitors, malaria aminopeptidase, primary screen, biochemical, QFRET, recombinant enzyme; 1.2% of 290,000 active; inhibition, % at 7.35 µM; AID 1822, 2009; M18 aspartyl aminopeptidase (Plasmodium falciparum 3D7); H-Glu-NHMec fluorogenic cleavage;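 active = inhibition above the campaign mean inhibition over all tested compounds plus 3 SD, cut at about 28% in these data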
Rce1 inh = yeast Rce1p protease inhibitors, primary screen, biochemical, fluorescence, cell-free homogeneous. calls only. CAAX prenyl protease 2 (Saccharomyces cerevisiae (strain ATCC 204508 / S288c)), Q03530. yeast membranes, quenched prenylated peptide cleavage fluorescence. 0.27% of 290,000 active;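 active = fall in fluorescence gain of 50% or more versus controls, with final raw signal at or below 3038400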
PfM18AAP inh-2 = PfM18AAP inhibitors, malaria aminopeptidase, confirmation, biochemical, QFRET, recombinant enzyme, triplicate | shares compounds with PfM18AAP inh-1 | H-Glu-NHMec fluorogenic cleavage | inhibition, % at 7.35 µM | 28% of 2,400 active;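 active = mean inhibition over replicate wells above the hit cutoff set for the earlier primary screen, cut at about 29% in these data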
CTSL1 counter = cathepsin L1 inhibitors, retest, confirmation, counter-screen for PFM18AAP inhibitor project, biochemical, QFRET, triplicate; shares compounds with PfM18AAP inh-1; purified cathepsin L1, Z-Leu-Arg-MCA fluorescence; inhibition, % at 5.96 µM; 2,400 tested, under 10 active;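 active = average inhibition across replicates above the hit cutoff set in the earlier primary screen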
A number is an active result.

For COc1ccc(N(CC(=O)NC2CCCC2)C(=O)CCC(=O)Nc2nc(C)cs2)cc1OC the results were Kir21 block inactive, FID counter inactive and PfM18AAP inh-1 inactive.
CCn1c(C)nc2cc(C(=O)NNC(=S)Nc3ccc(C)cc3)ccc21 was read as Kir21 block inactive, FID counter inactive, PfM18AAP inh-1 39.8, Rce1 inh inactive, PfM18AAP inh-2 inactive and CTSL1 counter inactive.
For Cc1nnc(SCc2cc(=O)[nH]c(=S)[nH]2)s1 the results were Kir21 block inactive, FID counter inactive, PfM18AAP inh-1 47, Rce1 inh inactive, PfM18AAP inh-2 inactive and CTSL1 counter inactive.
For COc1ccc(-n2c(COc3ccc(C)cc3)nnc2SCc2ccc(C#N)cc2)cc1 the results were Kir21 block inactive, FID counter inactive, PfM18AAP inh-1 inactive and Rce1 inh inactive.
For O=C(COC(=O)c1ccccc1NC(=O)c1ccccc1)c1cccc([N+](=O)[O-])c1 the results were Kir21 block inactive, FID counter inactive, PfM18AAP inh-1 inactive and Rce1 inh inactive.
`CCOC(=O)c1c(CN(C)C)n(-c2ccc(C)cc2)c2cc(Br)c(O)cc12` gave Kir21 block inactive, FID counter inactive, PfM18AAP inh-1 38, Rce1 inh inactive, PfM18AAP inh-2 inactive and CTSL1 counter inactive.
`N#Cc1ccccc1Cn1cc(/C=N/Nc2ccc([N+](=O)[O-])cn2)c2ccccc21` gave Kir21 block inactive, FID counter inactive, PfM18AAP inh-1 inactive and Rce1 inh inactive.
CCOC(=O)N1CCc2c(sc(N)c2C#N)C1 was read as Kir21 block inactive, FID counter inactive, PfM18AAP inh-1 39, Rce1 inh inactive, PfM18AAP inh-2 inactive and CTSL1 counter inactive.
O=C(CSc1cccc2cccnc12)N/N=C/c1cccc(O)c1 was read as Kir21 block inactive, FID counter inactive, PfM18AAP inh-1 inactive and Rce1 inh inactive.
Cc1cc(C)c2c(N)c(C(=O)c3ccccc3)sc2n1 was read as Kir21 block inactive, FID counter inactive, PfM18AAP inh-1 inactive and Rce1 inh inactive.
CCOCc1cn(CC(=O)c2ccc(Cl)cc2)c(C)nc1=N was read as Kir21 block inactive, FID counter inactive, PfM18AAP inh-1 inactive and Rce1 inh inactive.
Screening O=c1cc(-c2ccc(O)cc2)oc2cc(O[C@@H]3O[C@H](CO)[C@@H](O)[C@H](O)[C@H]3O[C@@H]3OC[C@](O)(CO)[C@H]3O)cc(O)c12 returned Kir21 block inactive, FID counter inactive, PfM18AAP inh-1 inactive and Rce1 inh inactive.
For CCOc1ccc(C(c2c(C)[nH][nH]c2=O)c2c(C)[nH][nH]c2=O)cc1OC the results were Kir21 block inactive, FID counter inactive, PfM18AAP inh-1 inactive and Rce1 inh inactive.
`CC1(C)CN(C(Cc2ccccc2)C(N)=O)C1=O` (configuration not stated) gave Kir21 block inactive, FID counter inactive, PfM18AAP inh-1 inactive and Rce1 inh inactive.
COc1ccc(N(CC(=O)NCc2ccc(C)cc2)S(=O)(=O)c2c(C)noc2C)cc1 was read as Kir21 block inactive, FID counter inactive, PfM18AAP inh-1 inactive and Rce1 inh inactive.
For Cc1ccc(O)c(NC(=O)/C=C/C(=O)O)c1 the results were Kir21 block inactive, FID counter inactive, PfM18AAP inh-1 33, Rce1 inh inactive, PfM18AAP inh-2 inactive and CTSL1 counter inactive.
For CCOC(=O)c1ccc(NC(=O)NCCc2cnc[nH]2)cc1 the results were Kir21 block inactive, FID counter inactive, PfM18AAP inh-1 inactive and Rce1 inh inactive.
`O=C(CSc1ncn[nH]1)Nc1ccccc1C(=O)O` gave Kir21 block inactive, FID counter inactive, PfM18AAP inh-1 44.1, Rce1 inh inactive, PfM18AAP inh-2 inactive and CTSL1 counter inactive.
Screening CC(Sc1ccc(S(=O)(=O)N2CCOCC2)cc1[N+](=O)[O-])C(=O)O (configuration not stated) returned Kir21 block inactive, FID counter inactive, PfM18AAP inh-1 33, Rce1 inh inactive, PfM18AAP inh-2 inactive and CTSL1 counter inactive.
`COc1cc([N+](=O)[O-])ccc1-c1ccc(/C=N\n2cnnc2)o1` gave Kir21 block inactive, FID counter inactive, PfM18AAP inh-1 44, Rce1 inh inactive, PfM18AAP inh-2 inactive and CTSL1 counter inactive.
Cc1cc(C)n(S(=O)(=O)c2ccc3oc(=O)ccc3c2)n1 was read as Kir21 block inactive, FID counter inactive, PfM18AAP inh-1 inactive and Rce1 inh inactive.
Screening N#Cc1c(Cl)nsc1NN returned Kir21 block inactive, FID counter inactive, PfM18AAP inh-1 39.1, Rce1 inh inactive, PfM18AAP inh-2 29.2 and CTSL1 counter inactive.
Screening N#Cc1c(Nc2ccccc2Cl)s[nH]c1=O returned Kir21 block inactive, FID counter inactive, PfM18AAP inh-1 inactive and Rce1 inh inactive.
O=C(CSc1nc2ccccc2n1CCc1ccccc1)c1ccc(O)c(O)c1 was read as FID counter inactive, PfM18AAP inh-1 44, PfM18AAP inh-2 inactive and CTSL1 counter inactive.
`COC(=O)C1=C(C(=O)OC)[C@@H]2N(C)c3ccc(OC)cc3[C@@]23C[C@@H](C(=O)OC)N(S(=O)(=O)c2ccc(OC)cc2)C3=N1` gave Kir21 block inactive and Rce1 inh inactive.
For COc1ccc(C(C)=O)cc1CSc1nc2ccccc2c(=O)n1-c1ccccc1C the results were Kir21 block inactive, FID counter inactive, PfM18AAP inh-1 43, Rce1 inh inactive, PfM18AAP inh-2 inactive and CTSL1 counter inactive.
`OCCn1c(-c2ccc3c(c2)OCO3)csc1=Nc1ccccc1` gave Kir21 block inactive, FID counter inactive, PfM18AAP inh-1 37.0, Rce1 inh inactive, PfM18AAP inh-2 inactive and CTSL1 counter inactive.
`O=C1CCCN1CC(O)CS(=O)(=O)Cc1ccccc1Cl` (configuration not stated) gave Kir21 block inactive, FID counter inactive, PfM18AAP inh-1 inactive and Rce1 inh inactive.
`Cc1c(CC(=O)N2CCC(C(=O)O)CC2)c(=O)oc2cc3c(cc12)CCC1(CCCCC1)O3` gave Kir21 block inactive, FID counter inactive, PfM18AAP inh-1 inactive and Rce1 inh inconclusive.
Screening NS(=O)(=O)c1ccc(NC(=S)N2CCN(C(=O)C3CCCO3)CC2)cc1 (configuration not stated) returned Kir21 block inactive, FID counter inactive, PfM18AAP inh-1 47, Rce1 inh inactive, PfM18AAP inh-2 inactive and CTSL1 counter inactive.
`CCC(Sc1nc2sc(C(=O)OC)c(C)c2c(=O)n1N)C(=O)N(CC)CC` (configuration not stated) gave Kir21 block inactive, FID counter inactive, PfM18AAP inh-1 inactive and Rce1 inh inactive.
For COc1ccc(/C=N/N2C(=O)CSC2=S)cc1 the results were Kir21 block inactive, FID counter inactive, PfM18AAP inh-1 49, Rce1 inh inactive, PfM18AAP inh-2 inactive and CTSL1 counter inactive.

Source: PubChem BioAssay (several laboratories)
